Measured values reported in ChEMBL document CHEMBL4513216, “Probing the Open Global Health Chemical Diversity Library for Multistage-Active Starting Points for Next-Generation Antimalarials” (ACS Infect Dis, 2020).
The whole screen tested about 65,000 compounds, of which about 2,100 (3.2%) showed an effect of 50% or more. The median lay at about -52%. Shown is part of a subset that was picked to be rich in strong results.

system: Plasmodium falciparum; assay: Screen against P. falciparum Asexual Blood Stage (ABS), at 5uM; format: functional, Dd2; settings: tested at 5 uM

SMILES | INHIBITION
Cn1cc(CN2CCCC23CCN(S(C)(=O)=O)CC3)cn1 | -54.3%
CO[C@@H]1CN(c2ccccc2)S(=O)(=O)[C@@]12CCN(Cc1ccccc1)C2 | -32.5%
CC(O)(CNC(=O)c1c(F)cccc1Cl)c1ccco1 (centres undefined) | -45.8%
O=C(c1ccsc1)N1C[C@@H]2CCN(c3cccnc3)C[C@@H]2C1 | -7.89%
Cc1nc(CN2CCCCC2Cn2cncn2)nc2ccccc12 (centres undefined) | -50.6%
N#CCCCS(=O)(=O)NC1(c2cccc(Br)c2)CC1 | -148%
O=C(NC1CC1)N1CCc2ccc(=O)n(CCN3CCCC3)c2CC1 | -113%
CN1CCCN(c2nccc(-c3c[nH]nc3-c3ccncc3)n2)CC1 | 66.9%
Cc1nc(C2(O)CCCNCC2)sc1CCOc1ccc(F)c(F)c1 (centres undefined) | 54.5%
CN(C)C(=O)CNC(=O)c1ccc2ccc(N(C)CC3CC3)n2c1 | -73.5%
CN(CC1CCN(CCO)CC1)CC(O)c1ccc(F)cc1F (centres undefined) | 56.7%
CCC1(CC)Cc2ccccc2-c2nc(NCCO)[nH]c(=O)c21 | 1.11%
CN(C)CCO[C@@H]1CC[C@H]2[C@H]1OCCN2C(=O)c1ccnnc1 | -24.7%
COCCCNC(=O)CN1CCOC(c2ccccc2)C1 (centres undefined) | -41.4%
O=C1N(c2ccsc2)CCC12CCCN(CC1CC1)C2 (centres undefined) | 51.6%
Oc1cccc(CN2CCN(C3CCc4ccccc4C3)CC2)c1 (centres undefined) | 14.6%
CCCn1ncc(CN(CCN(C)C)Cc2ccsc2)c1C | 54.5%
CCCc1ccc(C(=O)N2Cc3c(Cn4ccnc4)nn(C)c3C2)cc1 | -64.1%
CC(C)n1nc(CN2CCOCC2)c2c1CN(C(=O)c1ccno1)C2 | -44.4%
CCCC1(CNCc2ncc[nH]2)CCC1 | 26.4%
CCN1CC(C(=O)NCCOc2ccc3c(c2)OCO3)CC1=O (centres undefined) | -196%
Cc1nn(C)c(C)c1C(=O)NC(C)CC(=O)c1cccs1 (centres undefined) | -35.4%
COc1cccc(CN2CCCCCC2c2cccs2)c1O (centres undefined) | 3.59%

SMILES | INHIBITION
COc1cc(C(=O)NCC2CC2)nc2c(C)cc(F)cc12 | -103%
COCC(=O)NC(c1ccc(Cl)cc1)C(F)(F)F (centres undefined) | 7.67%
COCCN(CC1CCCN(C2Cc3ccccc3C2)C1)C(=O)CSC (centres undefined) | 1.3%
N#CCCN(C(=O)CN1CCCC1c1cccs1)c1ccccc1F (centres undefined) | 40%
c1cnnc(N2CCCC2CNCc2nc3ccccc3o2)c1 (centres undefined) | -31.6%
O=C(Nc1nc2c(s1)CNCC2)C1CC1 | -117%
COc1ccc(CNC(Cn2cncn2)c2ccccc2)cc1C (centres undefined) | -102%
CC(C)N1CCOCC2(CCCN(C(=O)c3cncn3C)C2)C1 (centres undefined) | -78.3%
CN(C)Cc1nnc(C2CCCN(c3nccc4ccccc34)C2)n1C (centres undefined) | -10.1%
Cn1nc2c(cc1=O)CN(Cc1coc(-c3ccccc3)n1)CC2 | -138%
CCc1c(C)nc2ccccc2c1N1CCC(C(=O)NC)CC1 | 52.7%
O=C(NC1CC1)C1CCc2nnc(C3CC3)n21 (centres undefined) | -100%
COc1c(CNC2CCc3ccccc32)c(C)nn1C (centres undefined) | 33.9%
CCN(CC)CCn1cnc(-c2ccccc2)c1-c1cnn(CC)c1 | 20.8%
O=C(Nc1cnn(Cc2ccc(F)cc2Cl)c1)C1CC1 | -0.313%
O=C(NCCNC1CCCC1)c1cccs1 | -54.1%
N[C@@H]1c2ccccc2C2(CCN(c3cc(C(F)(F)F)ccn3)CC2)[C@H]1O | -15.6%
COc1cc2c(c(OC)c1OC)CCN(CCn1cncn1)CC2 | -167%
CSCCNc1ccc(C(=O)N(C)Cc2ccc3ccccc3n2)cn1 | -73.9%
CC(c1nc(C2CC2)no1)N1CCN(Cc2noc(C3CC3)n2)CC1 (centres undefined) | -55.4%
CCOCC1CN(Cc2cccnc2OC)Cc2cnn(C)c21 (centres undefined) | -60.6%
COc1ccc(NC(=O)c2cccc(CN3CCCC3C)c2)cc1OC (centres undefined) | 51.1%
CCCNC(=O)c1sccc1N(C)S(=O)(=O)c1ccc(Cl)cc1 | -84%

SMILES | INHIBITION
CC(C)(CNc1c(C#N)cnc2ccc(Cl)cc12)C(N)=O | 11.4%
Cc1cc(CN(C)c2nc(-c3ccccn3)nc3c2CCNCC3)n[nH]1 | 69.2%
Cc1ccc(CNC(=O)Cn2nc(-c3ccc(F)cc3)oc2=O)cc1F | 55.6%
NCCn1nc(C2CCN(Cc3ccc(Cl)c(Cl)c3)C2)c2nccnc21 (centres undefined) | 63.5%
CN1C[C@H](c2ccccc2)[C@H]2CN(C(=O)Cc3ccc(O)cc3)CC[C@H]21 | 58%
COc1ccccc1CCN1CCCC(CN(C)Cc2cc(C)n[nH]2)C1 (centres undefined) | 55.5%
CN(Cc1ccco1)[C@@H]1CN(Cc2nccs2)C[C@@H]2CCCO[C@@H]21 | 31.1%
CNCc1cc(C)n(-c2ccccc2OC)c1C | 30.8%
Cc1cnc(C(=O)N2Cc3cc(Cl)ccc3OC3(CCOCC3)C2)cn1 | -30.5%
Cn1nc(CN2CCCC2)c2c1CN(CC1CC1)CC2 | -16.8%
Fc1ccc(CN2CCO[C@H]3[C@H](OCC4CCCC4)CC[C@@H]32)cc1 | -74.2%
COc1ccc(CC2CN(C3CCSCC3)CCO2)cc1 (centres undefined) | -96.7%
O=C(C(CNCc1cccs1)c1ccccc1)N1CCOCC1 (centres undefined) | 7.93%
CN(C)S(=O)(=O)N1CCC(Oc2cccnn2)CC1 | -57.2%
COc1cccc(C(O)CNC(=O)CC2CCCCC2)c1 (centres undefined) | -143%
O=C(NCC(O)c1ccc(Cl)c(F)c1)NC1CC=CC1 (centres undefined) | -14.7%
CN1CCC(c2cccc(Cc3ccc(C(F)(F)F)cc3)n2)CC1 | 52.5%
CC(C)c1cc(C(=O)NCCc2nc(-c3cccnc3)n[nH]2)[nH]n1 | 14.9%
Cc1cccc(-c2nc(N)nc3c2CN(C(=O)c2cc(C)n[nH]2)C3C)c1 (centres undefined) | 32.2%
CSCCCN1CCN(c2ccc(Cl)cn2)CC1 | 30.7%
COC1CCN(c2ccc(NC(=O)C3CC3)cc2C(F)(F)F)CC1 | 7.84%
CCc1[nH]c2c(CNC(=O)[C@@H]3CCCN3C)cc(C)cc2c1C | 60.4%
COc1ccc(F)cc1-c1ccccc1CC1CNCCNC1=O (centres undefined) | 51.7%
